From PubChem
Compounds with a hit are over-represented: about 7.9% of the library has one in this group of screens.
MCF10A rerep = induces DNA re-replication in MCF 10a normal breast cells. AID 624296. actives 2.9% (n = 350,000). MCF 10A DNA re-replication, Hoechst nuclear intensity, 48 h. Potency, µM (series often up to 46.1 µM), for the others: at the highest dose activity, positive = re-replication, actives largely listed as activators; note: % of control where 0% means no effect; nearly all actives have a fitted effect of over 50% in size
HT1080-NT tox = kills 2HG-producing HT-1080-NT fibrosarcoma cells; HT-1080-NT fibrosarcoma viability, CellTiter-Glo ATP luminescence, 48 h; Potency, µM (titrated, usually from 46.1 µM), without a hit: at the highest dose activity, negative = less viability, usual class: cytotoxic; actives 1.6% (n = 360,000);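 note: NT is the 2HG producing partner of a matched IDH1 knockdown line; 0% = DMSO-treated cells and -100% = media-only wells without cells; nearly all actives have a fitted effect of over 55% in size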
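Compounds were tested in concentration-response format on HT-1080-NT cells for 48 hours at 37 degrees C. Cell viability came from CellTiter-Glo luminescence; curves were classified by r2, response magnitude and activity.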
HT1080 IDH1KD tx = HT-1080 IDH1 knockdown cell toxicity (counter line) | HT-1080 IDH1 knockdown viability, ATP luminescence, 48 h | Potency, µM (highest dose often 46.1 µM), inactives show top-dose activity, negative = toxicity, actives largely listed as cytotoxic | actives 2% (n = 360,000);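 note: 0% = DMSO wells and -100% = cell-free medium wells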
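Assay cells: HT-1080 with IDH1 knockdown, 750 per well, RPMI/5% FBS. Exposure: 48 h at 37 °C following 2 h pre-incubation. Read: CellTiter-Glo luminescence; fitted concentration-response, curve class assigned.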
SW480 rereplic = induces DNA re-replication in SW480 colon adenocarcinoma cells; SW480 DNA re-replication, Hoechst DNA content imaging, 48 h; Potency, µM (series often up to 46.1 µM), inactives show at the highest dose re-replication activation, usual class: activators; actives 1.8% (n = 340,000); AID 624297; note: % of control where 0% means no effect; nearly all actives have a fitted effect of over 55% in size
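Quantitative HTS format with DMSO vehicle controls; 48 hr drug incubation at 37 C, then 40 min Hoechst staining and scanning imager measurement at 405 nm excitation.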
KB-V1 cytotox = kills drug-selected multidrug resistant KB-V1 cells. Potency, µM (highest dose often 46.1 µM), hits mostly cytotoxic. KB-V1 MDR cells viability, CellTiter-Glo, 72 h. actives 3.4% (n = 400,000); note: % is set by controls: 0 for no effect and ±100 for the full control effect; nearly all actives have a fitted effect of over 60% in size
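Potencies derive from concentration-effect curves fitted to normalized luminescence (CellTiter-Glo) of KB-V1 cells treated for 72 h at 37 degrees C in phenol-red-free DMEM containing 10% FBS.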
KB-3-1 cytotox = KB-3-1 parental cell cytotoxicity; KB-3-1 viability, CellTiter-Glo ATP luminescence, 72 h; actives 1.4% (n = 400,000); Potency, µM (titrated, usually from 46.1 µM), hits mostly cytotoxic; AID 1347075; note: % is set by controls: 0 for no effect and ±100 for the full control effect; nearly all actives have a fitted effect of over 60% in size
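KB-3-1 parental drug-naive adenocarcinoma cells in DMEM/10% FBS, incubated 72 h at 37 C with pin-transferred compounds across a concentration series. Viability by CellTiter-Glo luminescence; concentration-response curves fitted after normalization.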
* = called active by the depositor; i = inactive; u = inconclusive; x = no result given; [ ] = another dose, or the depositor's remark. Calls come from the whole dose curve; as a rule, active = well fitted curve in the direction sought with a large enough effect; inconclusive = small, poorly fitted or top-dose-only effect, or another doubt; inactive = no such curve, though single readings can be large; an effect the other way counts as inactive or inconclusive. Potency is the fitted concentration of half-maximal effect.

SMILES | MCF10A rerep | HT1080-NT tox | HT1080 IDH1KD tx | SW480 rereplic | KB-V1 cytotox | KB-3-1 cytotox
CCn1cnc2c(=O)oc3ccc(S(=O)(=O)N4CCN(c5cc(C)ccc5C)CC4)cc3c21 | x | x | x | x | i | i
Cc1cccc(C)c1OC(=O)CSc1nnc(CNC(=O)c2ccccc2)o1 | x | x | x | x | i | i
COc1cccc(C(=O)Nc2ccc(-n3nncc3-c3ccc(Br)cc3)cc2)c1OC | x | x | x | x | i | i
Cc1c(NC(=O)/C=C/c2cn(-c3ccccc3)nc2-c2ccc(F)cc2)c(=O)n(-c2ccccc2)n1C | 18µM* | -6% | 0% | 18% | i | u
O=C(N/N=C/c1ccncc1)c1cc2c(ccc3ccccc32)o1 | -7% | -2% | 6% | -2% | u | i
COc1ccc(C(=O)Nc2ncccc2C)cc1S(=O)(=O)N1CCCc2ccccc21 | 0% | 1% | -5% | -4% | u | i
CCOC(=O)c1sc2nc(C3CC3)cc(-c3ccc(F)cc3)c2c1N | u | 15% | 8% | 18µM* | 15µM* | i
COc1ccc(CCN(C)C2CCCN(C(=O)Cn3cnnn3)C2)cc1OC (stereo not given) | -1% | -6% | 2% | -6% | i | i
Cc1oc2c(c1C(=O)NCc1cccnc1)C(=O)c1ccccc1C2=O | u | 4.1µM* | 2.6µM* | 19% | 2.6µM* | u
Cc1cccnc1NC(=S)Nc1ncccc1C | 0% | -8% | -17% | 3% | i | u
Cc1cccc2c(C(=O)N3CCN(c4ccccn4)CC3)cc(-c3cccc(Br)c3)nc12 | -6% | -4% | u | 16µM* | u | u
CN(C)CCNc1ncnc2c1cnn2-c1cccc(Cl)c1 | x | x | x | x | i | i
Cc1ccc(CCNC(=O)c2cc3ccccn3n2)cc1 | x | x | x | x | i | i
COc1ccc(S(=O)(=O)N2CCN(C(=O)c3c(C)nn(-c4ccccc4)c3C)CC2)cc1 | 5% | -1% | 0% | -2% | 13µM* | i
CCN(CCNC(=O)C1CCN(Cc2nc(-c3cccc(Cl)c3)oc2C)CC1)c1ccccc1 | u | -14% | -24% | u | 2.6µM* | u
CC(=O)Nc1ccc(CN2C(=O)C(C)(C)ON=C2c2ccc(NC(C)=O)cc2)cc1 | x | 15% | 17% | x | i | i
CC1(c2ccccn2)Nc2ccccc2-c2nc3ccccc3n21 (stereo not given) | 5% | 1% | 3% | -7% | 16µM* | i
Cc1onc(-c2ccccc2Cl)c1C(=O)N1CCN(c2ccccc2)CC1 | -18% | -3% | -13% | 19% | 21µM* | i
CCOC(=O)CSC1=C(C#N)C(c2ccccc2OCC)C(C#N)C(=O)N1 (stereo not given) | u | u | -9% | 18µM* | i | i
O=C1C(=O)N(CNc2cccnc2)c2ccccc21 | 4% | 15% | 22% | -3% | i | i
CCn1c2ccccc2c2cc(/C=N/NC(=O)c3cc(O)cc(O)c3)ccc21 | u | u | u | -2% | i | u
CCc1ccc(OCc2ccc(C(=O)NCc3ccccn3)o2)cc1 | 26% | -22% | -16% | 4% | i | i
O=C(NCCN1C(=O)S/C(=C\c2ccc(Cl)c(Cl)c2)C1=O)c1cnccn1 | u | -2% | -3% | 2% | i | i
Cn1c(-c2ccc(F)cc2)cnc1NCc1ccccc1 | u | -22% | -26% | u | 21µM* | u
C=CCn1c(-c2cc(-c3ccccc3)sc2N)n[nH]c1=S | 0% | 10% | 16% | -3% | i | i
SMILES | MCF10A rerep | HT1080-NT tox | HT1080 IDH1KD tx | SW480 rereplic | KB-V1 cytotox | KB-3-1 cytotox
NC(=O)c1ccsc1NC(=O)c1ccc(S(=O)(=O)N2CCCc3ccccc32)cc1 | u | -19% | -20% | u | u | 23µM*
CC(=O)c1cccc(NC(=O)[C@H](Cc2ccccc2)N2Cc3ccccc3C2=O)c1 | x | x | x | x | i | i
CC(=O)OCC(=O)[C@@]1(O)CCC2C3CCC4=CC(=O)CC[C@]4(C)C3=CC[C@@]21C (stereo not given in full) | -3% | x | x | -4% | x | x
COc1ccc(S(=O)(=O)NCC(c2ccco2)N2CCOCC2)cc1OC (stereo not given) | x | x | x | x | i | i
CC(C)Oc1cccc(C(=O)Nc2nnc([C@H]3C[C@H](O)[C@@H](CO)O3)s2)c1 | x | 9% | 14% | x | i | i
C#CC[N+](C)(C)CCCCCCCCCC | u | u | 12µM* | 21µM* | i | 3.7µM*
CCn1cc(C(=O)NCc2ccc3c(c2)OCO3)c(=O)c2cc(F)c(N3CCN(C(=O)c4ccco4)CC3)cc21 | u | 18µM* | 18µM* | u | i | u
COc1cccc(Nc2nc3ccc(C)cc3nc2-n2nc(C)cc2C)c1 | x | x | x | x | i | i
Cc1cc(C)n2ncc(C(=O)NCC(C)C)c2n1 | x | x | x | x | i | i
Cc1c(C(=O)NCc2cccc(Cl)c2)sc(=O)n1Cc1cccc(F)c1 | x | u | u | x | 18µM* | i
COc1cc2[nH]c(=O)n(Cc3ccc(C(=O)N4CCN(c5cccc(C)c5C)CC4)cc3)c(=O)c2cc1OC | x | x | x | x | i | i
CC1CCc2c(sc3nnn(Cc4ccc(F)cc4)c(=O)c23)C1 (stereo not given) | x | x | x | x | i | i
COC(=O)c1c(NC(=O)c2ccccc2)sc(C(N)=O)c1C | 3% | -22% | u | 4% | i | u
